{"source": "PubChem BioAssay (NCATS)", "note": "Records with an inconclusive call do not appear. Active and inactive are the calls of the source. Calls follow the shape of the full dose curve. Potency is read from the fitted curve at half-maximal effect."}
{"assay": "Confirmatory qHTS to identify inhibitors of SARS-CoV-2 cell entry (AID 1645844); also: nearly all actives have a fitted effect of over 45% in size", "conditions": "SARS-CoV-2 pseudotyped particle cell entry, luciferase; series mostly up to 57.2 µM", "text": "Assay Provider: Wei Zheng, Ph.D.\nNational Center for Advancing Translational Sciences, National Institute of Health, Rockville, MD.\nSARS-CoV-2 spike protein, within the viral envelope, mediates viral attachment and infection of host cells. The SARS-CoV-2 spike protein specifically binds to the host receptor ACE2 (Angiotensin-converting enzyme 2). This interaction promotes endocytosis of the viral particle, additional events lead to viral-host cell membrane fusion and release of the viral contents, allowing viral replication.\nWhile SARS-CoV-2 requires BSL-3 facilities for live virus work, pseudotyped partices (PP) that incorporate SARS-CoV-2 spike proteins without replication elements could facilitate studies on viral entry mechanisms in a BSL-2 setting. This PP cell entry assay could also enable screening of small molecule compound libraries in BSL-2 setting to identify inhibitors of SARS-CoV-2 cell entry.\nSEQUENCE No. (e.g., 1, 2, 3, etc.); […] (e.g., Cells, Incubation, Reagent, etc.); VALUE and DESCRIPTION.\n1. Cells. Seed 1500 HEK293-ACE2 cells (Expi293F with stable expression of human ACE2) in 2 uL/well media (DMEM, 10% FBS, 1x L-glutamine, 1x Pen/Strep, 1 ug/ml puromycin) in white 1536-well assay plates (Greiner #782073).\n2. Incubation. Incubate at 37C with 5% CO2 overnight (~16 h).\n3. Compounds. Dispense 23 nL/well compounds in DMSO via pin transfer.\n4. Incubation. Incubate for 1 hr at 37C 5% CO2.\n5. Reagent. Dispense 2 uL/well of SARS-CoV-2-S pseudotyped particles (PP). [a] PPs are produced with murine leukemia virus pseudotyping). [b] SARS-CoV-2-S is Wuhan-Hu-1 sequence (BEI #NR-52420) with C-terminal 19 amino acid truncation.\n6. Centrifugation. […]\n7. Incubation. Incubate at for 48 hr at 37C 5% CO2\n8. Centrifugation. Remove supernatant with gentle centrifugation using a Blue Washer (BlueCat Bio).\n9. Reagent. Dispense 4 uL/well of Bright-Glo Luciferase detection reagent (Promega #E2620).\n10. Incubation. Incubate for 5 min at room temperature.\n11. Detection. Read luminescence signal (Viewlux plate reader, PerkinElmer). Data was normalized with wells containing SARS-CoV-2-S PP as 100%, and wells containing bald PP (no fusion protein) as 0%."}
{"smiles": "CC(=O)c1c(C)c2cnc(Nc3ccc(N4CCNCC4)cn3)nc2n(C2CCCC2)c1=O", "Potency": "17.1 µM (active)"}
{"smiles": "Cc1cc(Nc2nc(N[C@@H](C)c3ncc(F)cn3)ncc2Cl)n[nH]1", "Potency": "2.71 µM (active)"}
{"smiles": "O=C(O)c1ccc2c(c1)nc(Nc1cccc(Cl)c1)c1ccncc12", "Potency": "2.15 µM (active)"}
{"smiles": "Cc1cc(Nc2cc(N3CCN(C)CC3)nc(Sc3ccc(NC(=O)C4CC4)cc3)n2)n[nH]1", "Potency": "0.121 µM (active)"}
{"smiles": "Cc1n[nH]c(C)c1Cc1sc2c(c1C(=O)N1C[C@H](O)CO1)c(=O)n(C)c(=O)n2CC(C)C", "Potency": "0.393 µM (active)"}
{"smiles": "CC(C)(C)c1cnc(CSc2cnc(NC(=O)C3CCNCC3)s2)o1", "Potency": "4.29 µM (active)"}
{"smiles": "CC(C)[C@H](C(=O)Nc1ccc(C(=O)NO)cc1)c1ccccc1", "Potency": "inactive"}
{"smiles": "CCCS(=O)(=O)Nc1ccc(F)c(C(=O)c2c[nH]c3ncc(-c4ccc(Cl)cc4)cc23)c1F", "Potency": "0.0681 µM (active)"}
{"smiles": "CS(=O)(=O)c1cccc(CNc2nc(Nc3ccc4c(c3)CCC(=O)N4)ncc2C(F)(F)F)c1", "Potency": "0.192 µM (active)"}
{"smiles": "CN(c1ncccc1CNc1nc(Nc2ccc3c(c2)CC(=O)N3)ncc1C(F)(F)F)S(C)(=O)=O", "Potency": "0.857 µM (active)"}
{"smiles": "CC(=O)Nc1ccc([C@H](C)C(=O)Nc2ncc(C(C)C)s2)cc1", "Potency": "4.82 µM (active)"}
{"smiles": "COc1cc([C@@H]2c3cc4c(cc3[C@@H](O)C3COC(=O)C32)OCO4)cc(OC)c1O", "note": "(stereo partly drawn)", "Potency": "1.71 µM (active)"}
{"smiles": "CCc1c(C(=O)C(N)=O)c2c(OCC(=O)O)cccc2n1Cc1ccccc1", "Potency": "inactive"}
{"smiles": "O=C(Nc1ccncc1)C(=O)c1cn(Cc2ccc(Cl)cc2)c2ccccc12", "Potency": "0.961 µM (active)"}
{"smiles": "Cc1ccccc1-n1c(Cn2ncc3c(N)ncnc32)nc2cccc(C)c2c1=O", "Potency": "7.64 µM (active)"}
{"smiles": "O=C(c1cc(Cc2n[nH]c(=O)c3ccccc23)ccc1F)N1CCN(C(=O)C2CC2)CC1", "Potency": "27.1 µM (active)"}
{"smiles": "CNC(=O)c1cc(Oc2ccc(NC(=O)Nc3ccc(Cl)c(C(F)(F)F)c3)c(F)c2)ccn1", "Potency": "8.57 µM (active)"}
{"smiles": "COc1cc2nccc(Oc3ccc(NC(=O)C4(C(=O)Nc5ccc(F)cc5)CC4)cc3)c2cc1OC", "Potency": "2.15 µM (active)"}
{"smiles": "O=c1[nH]c(-c2ccc(C(F)(F)F)cc2)nc2c1CSCC2", "Potency": "9.61 µM (active)"}
{"smiles": "N#CCNC(=O)c1ccc(-c2ccnc(Nc3ccc(N4CCOCC4)cc3)n2)cc1", "Potency": "9.61 µM (active)"}
{"smiles": "Cc1ccc(C(N)=O)cc1Nc1nccc(-c2cn(C(C)C)c3cnccc23)n1", "Potency": "1.71 µM (active)"}
{"smiles": "COc1cc(Nc2ncc3c(n2)-c2ccc(Cl)cc2C(c2c(F)cccc2OC)=NC3)ccc1C(=O)O", "Potency": "0.0108 µM (active)"}
{"smiles": "CN1CC[C@@H](c2c(O)cc(O)c3c(=O)cc(-c4ccccc4Cl)oc23)[C@@H](O)C1", "Potency": "1.21 µM (active)"}
